Measured values published in the antibiotic and cytotoxicity screens of Wong et al. (2023).
Among all 39,000 compounds or so, about 3,300 (8.5%) were called active. The list comes from a sample in which actives are over-represented; it also holds similar structures and randomly drawn compounds.

System: HepG2
Experiment: cytotoxicity call (relative viability < 0.9)
Conditions: 10 µM

Row | Structure (SMILES) | cytotoxicity call
1 | C[C@H]1CN([C@@H](C)CO)C(=O)c2cccc(NC(=O)Nc3ccccc3)c2O[C@H]1CN(C)Cc1ccc(Oc2ccccc2)cc1 | inactive
2 | C[C@@H]1CN([C@H](C)CO)C(=O)c2ccccc2-c2ccccc2CO[C@H]1CN(C)C(=O)c1cc(Cl)cc(Cl)c1 | inactive
3 | OCC1OC(OC2C(CO)OC(O)C(O)C2O)C(O)C(O)C1O (stereo not given) | inactive
4 | COc1cc(S(C)(=O)=O)ccc1Nc1nc2ccc(-c3ccc(NC(=O)[C@H](C)c4ccc(F)cc4)cc3)cn2n1 | inactive
5 | C[C@H]1CN([C@@H](C)CO)C(=O)c2cccc(NC(=O)NC3CCCCC3)c2O[C@@H]1CN(C)C(=O)Nc1ccc(C(F)(F)F)cc1 | inactive
6 | C[C@@H]1CN([C@@H](C)CO)C(=O)c2cc(NC(=O)c3ccccc3)ccc2O[C@@H](C)CCCCO[C@H]1CN(C)Cc1ccc(C(F)(F)F)cc1 | active
7 | CO[C@H]1CN(C)C(=O)c2cc(NS(C)(=O)=O)ccc2OC[C@@H](C)N(C(=O)CN(C)C)C[C@@H]1C | inactive
8 | Cc1noc(C)c1S(=O)(=O)Nc1ccc2c(c1)C(=O)N([C@@H](C)CO)C[C@@H](C)[C@@H](CN(C)S(=O)(=O)c1ccc(F)cc1)O2 | inactive
9 | C[C@H](CO)N1C[C@H](C)[C@H](CN(C)S(=O)(=O)c2cn(C)cn2)Oc2ccc(NS(=O)(=O)c3ccccc3)cc2C1=O | inactive
10 | CN1C(=O)c2cc(NC(=O)C3CCOCC3)ccc2OC[C@@H]2O[C@H](CC(=O)NCCc3ccncc3)CC[C@@H]21 | inactive
11 | C[C@H](CO)N1C[C@H](C)[C@H](CN(C)Cc2ccc(Cl)c(Cl)c2)Oc2c(NS(=O)(=O)c3cccs3)cccc2C1=O | inactive
12 | C[C@H](CO)N1C[C@H](C)[C@@H](CN(C)Cc2ccc(Oc3ccccc3)cc2)Oc2ccc(NC(=O)Nc3ccc4c(c3)OCO4)cc2CC1=O | inactive
13 | S=c1cc(-c2ccccc2)oc(-c2ccccc2)c1 | active
14 | C[C@@H]1CN([C@H](C)CO)C(=O)Cc2cc(NS(=O)(=O)c3cccs3)ccc2O[C@H]1CN(C)C(=O)Nc1cccc2ccccc12 | inactive
15 | COc1ccc(NC(=O)N(C)C[C@@H]2OCCCC[C@@H](C)Oc3ccc(NS(=O)(=O)c4ccc(C)cc4)cc3C(=O)N([C@H](C)CO)C[C@@H]2C)cc1 | inactive
16 | CN(C)Cc1c(C(=O)N/N=C/c2ccncc2)nnn1-c1nonc1N | active
17 | C[C@@H]1CN([C@@H](C)CO)C(=O)Cc2cc(NC(=O)Nc3ccc4c(c3)OCO4)ccc2O[C@H]1CN(C)Cc1ccc(C(F)(F)F)cc1 | inactive
18 | C[C@H]1CCCCO[C@@H](CN(C)S(=O)(=O)c2cccs2)[C@@H](C)CN([C@@H](C)CO)C(=O)c2cc(NS(=O)(=O)c3ccc(Cl)cc3)ccc2O1 | inactive
19 | COc1ccccc1S(=O)(=O)N(C)C[C@@H]1Oc2cc(C#CCC(C)C)ccc2S(=O)(=O)N([C@H](C)CO)C[C@@H]1C | active
20 | C[C@H]1CN([C@@H](C)CO)C(=O)Cc2cc(NC(=O)Nc3ccc(F)cc3)ccc2O[C@H]1CN(C)C(=O)Nc1ccc(C(F)(F)F)cc1 | inactive
21 | C[C@H]1CCCCO[C@H](CN(C)Cc2ccccc2)[C@@H](C)CN([C@@H](C)CO)C(=O)c2cc(NC(=O)c3ccncc3)ccc2O1 | inactive

Row | Structure (SMILES) | cytotoxicity call
22 | COc1cc2nc(N3CCN(C(=O)C4CCCO4)CC3)nc(N)c2cc1OC.Cl (stereo not given) | active
23 | C[C@H]1CN([C@@H](C)CO)C(=O)c2cc(NC(=O)Nc3ccc(F)cc3)ccc2O[C@H]1CN(C)Cc1ccc(-c2ccccc2)cc1 | inactive
24 | C[C@H](CO)N1C[C@H](C)[C@H](CN(C)Cc2ccccc2)OCc2ccccc2-c2c(n(C)c3ccccc23)C1=O | inactive
25 | COc1ccc(CN(C)C[C@H]2OCCCC[C@@H](C)Oc3ccc(NC(=O)C4CCCCC4)cc3C(=O)N([C@@H](C)CO)C[C@H]2C)cc1 | inactive
26 | CCOc1nc2cccc(C(=O)OCc3oc(=O)oc3C)c2n1Cc1ccc(-c2ccccc2-c2noc([O-])n2)cc1.[K+] | inactive
27 | C[C@@H](O)[C@H](N)C(=O)O | active
28 | Cn1cnc(CCNC(=O)C[C@H]2CC[C@@H]3[C@H](COC[C@H](O)CN3C(=O)Nc3ccc(Cl)cc3)O2)c1 | active
29 | C[C@H]1CN([C@@H](C)CO)C(=O)Cc2cc(NS(C)(=O)=O)ccc2O[C@H]1CN(C)C(=O)Nc1ccc(F)cc1 | inactive
30 | C[C@H](CO)N1C[C@H](C)[C@H](CN(C)Cc2ccc3c(c2)OCO3)OCCCC[C@H](C)Oc2ccc(NS(=O)(=O)c3ccc(Cl)cc3)cc2C1=O | inactive
31 | COc1ccc(NC(=O)Nc2ccc3c(c2)C(=O)N([C@@H](C)CO)C[C@H](C)[C@@H](CN(C)S(=O)(=O)c2ccc(Cl)cc2)OCCCC[C@@H](C)O3)cc1 | inactive
32 | C[C@H](CO)N1C[C@H](C)[C@H](CN(C)Cc2ccc(-c3ccccc3)cc2)Oc2c(NC(=O)c3ccncc3)cccc2C1=O | inactive
33 | C[C@@H]1CCCCO[C@@H](CN(C)CC2CCCCC2)[C@@H](C)CN([C@@H](C)CO)C(=O)c2cc(NS(=O)(=O)c3ccccc3)ccc2O1 | inactive
34 | CCCCCCCCCCCCCCCC(=O)OCC=C(C)C=CC=C(C)C=CC1=C(C)CCCC1(C)C | inactive
35 | C[C@@H]1CN([C@@H](C)CO)C(=O)c2cc(NS(=O)(=O)c3cccs3)ccc2O[C@@H]1CN(C)S(=O)(=O)c1cn(C)cn1 | inactive
36 | COc1ccccc1CNC(=O)C[C@@H]1C[C@H]2c3cc(NS(=O)(=O)c4ccc(F)cc4)ccc3O[C@H]2[C@@H](CO)O1 | inactive
37 | Cc1ccccc1C(OCCN(C)C)c1ccccc1.O=C(O)CC(O)(CC(=O)O)C(=O)O (stereo not given) | inactive
38 | CCC(=O)N1C[C@]2(C1)CN([C@H](CO)c1c2c2ccc(cc2n1C)OC)C(=O)CN1CCOCC1 | inactive
39 | COc1ccc(S(=O)(=O)N(C)C[C@H]2Oc3ccc(NC(=O)c4ccncc4)cc3CC(=O)N([C@H](C)CO)C[C@@H]2C)cc1 | inactive
40 | S=C(NCCCc1cnc[nH]1)NCCCN(Cc1ccc(Cl)c(Cl)c1)c1ccc(Br)cn1 | active
41 | COc1ccc2c3c([nH]c2c1)[C@H](CO)N(Cc1ccncc1)C[C@]13CCN(CC1)Cc1ccc(cc1)-c1ccccn1 | inactive
42 | C[C@@H]1CN([C@@H](C)CO)C(=O)c2cc(NS(=O)(=O)c3ccccc3)ccc2O[C@@H]1CN(C)S(C)(=O)=O | inactive

Row | Structure (SMILES) | cytotoxicity call
43 | C[C@@H]1CN([C@@H](C)CO)C(=O)Cc2cc(NC(=O)Nc3ccccc3)ccc2O[C@@H]1CN(C)Cc1ccc(C(=O)Nc2ccccc2N)cc1 | inactive
44 | C[C@@H]1CN([C@H](C)CO)C(=O)c2cc(NC(=O)Cc3ccccc3)ccc2O[C@@H](C)CCCCO[C@H]1CN(C)C(=O)Nc1ccc(F)cc1 | inactive
45 | COc1nc(C#N)nc(N2CCCCC2)n1 | inactive
46 | C[C@H](CO)N1C[C@H](C)[C@H](CN(C)Cc2ccccc2)OCCCC[C@H](C)Oc2ccc(NS(=O)(=O)c3ccccc3)cc2C1=O | inactive
47 | C[C@H]1CN([C@@H](C)CO)C(=O)c2cc(NC(=O)Nc3ccc(C(F)(F)F)cc3)ccc2O[C@H]1CN(C)C(=O)Nc1ccc(C(F)(F)F)cc1 | inactive
48 | C[C@@H]1CN([C@@H](C)CO)C(=O)c2cccc(NC(=O)c3nc4ccccc4s3)c2O[C@@H]1CN(C)C(=O)Nc1ccc(F)cc1 | active
49 | O=C(CCCCC(=O)N/N=C/[C@H](O)[C@@H](O)[C@H](O)[C@H](O)CO[C@H]1O[C@H](CO)[C@H](O)[C@H](O)[C@H]1O)NO | inactive
50 | C[C@H](CO)N1C[C@H](C)[C@@H](CN(C)Cc2ccc(C(F)(F)F)cc2)Oc2ccc(NC(=O)Nc3cccc4ccccc34)cc2CC1=O | inactive
51 | COC(=O)c1c[nH]c(=S)n1C | inactive
52 | C[C@@H]1CN([C@@H](C)CO)C(=O)Cc2cc(NS(=O)(=O)c3ccc(Cl)cc3)ccc2O[C@@H]1CN(C)Cc1ccc(-c2ccccc2)cc1 | inactive
53 | C=C(NC(=O)C(=C)NC(=O)c1csc(C2=N[C@@H]3c4csc(n4)[C@@H]4NC(=O)c5csc(n5)[C@H](C(C)(O)[C@@H](C)O)NC(=O)[C@H]5CSC(=N5)/C(=C/C)NC(=O)[C@H]([C@@H](C)O)NC(=O)c5csc(n5)[C@]3(CC2)NC(=O)[C@@H](C)NC(=O)C(=C)NC(=O)[C@@H](C)NC(=O)[C@@H]([C@H](C)CC)N[C@H]2C=Cc3c([C@@H](C)O)cc(nc3[C@@H]2O)C(=O)O[C@H]4C)n1)C(N)=O (stereo not given in full) | inactive
54 | C[C@H](CO)N1C[C@H](C)[C@H](CN(C)C(=O)[C@H](C)c2ccccc2)OCc2ccccc2-c2c(n(C)c3ccccc23)C1=O | active
55 | COc1ccc(NC(=O)Nc2ccc3c(c2)C(=O)N([C@@H](C)CO)C[C@@H](C)[C@@H](CN(C)Cc2ccc(Cl)c(Cl)c2)OCCCC[C@H](C)O3)cc1 | inactive
56 | COc1ccc([Si](C)(C)[C@H]2[C@H](CCn3cc([C@H](O)c4ccccc4)nn3)O[C@@]3(C(=O)N(Cc4cccc(N5C(=O)c6cccc7cccc5c67)c4)c4ccccc43)[C@@H]2C)cc1 | inactive
57 | C[C@@H]1CCCCO[C@H](CN(C)CC2CCCCC2)[C@H](C)CN([C@@H](C)CO)C(=O)c2cc(NS(=O)(=O)c3ccc(Cl)cc3)ccc2O1 | active
58 | CCCNC(=O)N1C[C@H]2[C@@H](c3ccccc31)[C@H](CO)N2C(=O)CN1CCOCC1 | inactive
59 | COc1ccc(S(=O)(=O)Nc2ccc3c(c2)C(=O)N([C@@H](C)CO)C[C@H](C)[C@@H](CN(C)Cc2ccc(-c4ccccc4)cc2)O3)cc1 | active
60 | C[C@H]1CN([C@@H](C)CO)C(=O)Cc2cc(NC(=O)CCCCCC(=O)Nc3ccccc3N)ccc2O[C@@H]1CN(C)Cc1ccc(C(F)(F)F)cc1 | inactive
61 | C[C@@H](O)C#Cc1ccc2c(c1)O[C@@H](CN(C)C(=O)c1ccncc1)[C@@H](C)CN([C@@H](C)CO)S2(=O)=O | inactive
62 | C[C@H](CO)N1C[C@H](C)[C@@H](CN(C)C(=O)NC2CCCCC2)OCCCC[C@H](C)Oc2ccc(NC(=O)Nc3ccccc3)cc2C1=O | inactive
63 | C[C@@H]1CCCCO[C@H](CN(C)Cc2ccc3c(c2)OCO3)[C@@H](C)CN([C@H](C)CO)C(=O)c2cc(NC(=O)Nc3ccc(F)cc3)ccc2O1 | active
